Active and inactive are the calls of the source. Unless noted, how the calls were made is not given here.

Here are results for four molecules from PubChem BioAssay.

The nature of assay [1]: compound effects on lung adenocarcinoma cell viability – A549, calcein-AM fluorescence, 48 h, basal, profiling panel (AID 1162). Further: test concentration not given here. The settings on record: higher = more signal.
Assay [2] can be described thus: compound effects on differentiated 3T3-L1 adipocyte viability – cell-based, 3T3-L1 adipocytes, calcein-AM fluorescence, 48 h, basal, profiling panel (AID 1163). Further: test concentration not given here. The conditions noted are these: 3T3-L1 adipocytes viability, higher = more signal.
Assay [3] is described as follows: compound effects on hepatocellular carcinoma cell viability – HepG2, calcein-AM fluorescence, 48 h, basal, profiling panel (AID 1164). Further: test concentration not given here. The conditions noted are these: higher = more signal.
Assay [4] is described as follows: compound effects on multiple myeloma cell viability – MM1S, calcein-AM fluorescence, 48 h, basal, profiling panel (AID 1165).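 Further: viability of MM1S multiple myeloma cells under basal unstimulated conditions; test concentration not given here.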 The settings on record: higher = more signal.
Assay [5] in a line: calcein-AM signal in unstimulated myeloma cells – cell-based, calcein-AM fluorescence, 48 h, PK04 Diversity Set, profiling panel (AID 1166).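 Further: cells grown under basal conditions without added stimulus; test concentration not given here.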 The settings on record: RPMI8226 myeloma viability, higher = more signal.
The nature of assay [6]: JC-1 mitochondrial signal, unstimulated HepG2 cells – cell-based, JC-1 fluorescence, 24 h, 100 nL compound, profiling panel (AID 1167). Further: test concentration not given here. The settings on record: HepG2 mitochondrial potential, higher = more signal.
Assay [7] can be described thus: JC-1 mitochondrial signal, unstimulated adipocytes – cell-based, JC-1 fluorescence, 3T3-L1 adipocytes, 24 h, 100 nL compound, profiling panel (AID 1168). Further: test concentration not given here. The conditions noted are these: JC-1 mitochondrial fluorescence, higher = more signal, called active from +8 up or from −8 down.
The nature of assay [8]: JC-1 mitochondrial signal, unstimulated myeloma cells – cell-based, JC-1 fluorescence, RPMI8226, 24 h, 100 nL compound, profiling panel (AID 1169). Further: test concentration not given here. The settings on record: JC-1 mitochondrial potential fluorescence, higher = more signal.
A short description of assay [9]: JC-1 mitochondrial signal, unstimulated MM1S myeloma – cell-based, JC-1 fluorescence, 24 h, 100 nL compound, profiling panel (AID 1170). Further: test concentration not given here. The conditions noted are these: MM1S mitochondrial potential, higher = more signal.
The nature of assay [10]: resazurin metabolic signal in A549 cells – cell-based, resazurin fluorescence, 24 h, PK04 Diversity Set, profiling panel (AID 1171). Further: test concentration not given here. The conditions noted are these: A549 viability, higher = more signal, called active from +8 up or from −8 down. (Resazurin is reduced to fluorescent resorufin, in cell work by metabolically active cells.)
The nature of assay [11]: resazurin metabolic signal in HepG2 cells – cell-based, resazurin fluorescence, 24 h, PK04 Diversity Set, profiling panel (AID 1172). Further: test concentration not given here. The settings on record: HepG2 viability, higher = more signal.
A short description of assay [12]: budding yeast growth changes without added modifier – OD600, strain BY4716, 24 h, basal condition, primary screen (AID 1173). The settings on record: S. cerevisiae BY4716 growth, OD600, 24 h; higher = more signal, called active from +8 up or from −8 down.
The nature of assay [13]: viability profiling in MM1S myeloma cells – cell-based, resazurin fluorescence, basal, 24 h, PK04 Diversity Set, profiling panel (AID 1174). Further: test concentration not given here. The settings on record: higher = more signal, called active from +8 up or from −8 down.
Assay [14] deals with Dihydroorotate dehydrogenase (quinone), mitochondrial (Plasmodium falciparum (isolate 3D7)) (UniProt Q08210). Kind of assay: inhibition of P. falciparum DHODH – biochemical, C-terminal His tag, absorbance 600 nm, primary screen (AID 1175).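 Further: recombinant parasite enzyme with a five histidine tag at its C terminus; test concentration not given here.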 The settings on record: PfDHODH enzyme, DCIP absorbance 600 nm; higher = more signal, called active from +8 up or from −8 down.
The nature of assay [15]: inhibition of PAO1 biofilm formation – strain PAO1, LB-PBS medium, absorbance 600 nm, primary screen (AID 1176). Further: test concentration not given here. The conditions noted are these: P. aeruginosa PAO1 growth/biofilm, A600, 12 h; higher = more signal.
The nature of assay [16]: growth modulation of vineyard yeast isolate – strain RM11-1a, OD600, basal, 24 h, primary screen (AID 1177).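 Further: cultures grown under basal conditions with no added stressor; test concentration not given here.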 The conditions noted are these: S. cerevisiae RM11-1a growth, OD600, 24 h; higher = more signal, called active from +8 up or from −8 down.
Assay [17] is described as follows: growth of efflux-deficient E. coli DRC39 – strain DRC39, OD650, 24 h, E. coli filamentation inducers, primary screen (AID 1178).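 Further: growth measured as culture turbidity by optical density at 650 nm; test concentration not given here.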 The settings on record: E. coli DRC39 acrAB, higher = more signal, called active from +8 up or from −8 down.
Assay [18] is described as follows: growth of efflux-deficient E. coli DRC39 – strain DRC39, OD650, 48 h, E. coli filamentation inducers, primary screen (AID 1179).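 Further: screen aims at cell division blockers that make cells filament.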 The conditions noted are these: E. coli DRC39 delta-acrAB growth, higher = more signal, called active from +8 up or from −8 down.
The nature of assay [19]: viability profiling in RPMI8226 myeloma cells – cell-based, resazurin fluorescence, basal, 24 h, PK04 Diversity Set, profiling panel (AID 1180).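 Further: RPMI8826 multiple myeloma cell line at 5000 cells per well; test concentration not given here.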 The conditions noted are these: higher = more signal.
Assay [20] has as its target E3 ubiquitin-protein ligase XIAP (Homo sapiens) (UniProt P98170). The assay can be described thus: small molecules binding XIAP protein – biophysical, small-molecule microarray, fluorescence 635 nm, primary screen (AID 1181).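 Further: score merges 667 nm emission and signal to noise over triplicate slides.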 The conditions noted are these: higher = more signal.

Dihydroorotate dehydrogenase (quinone), mitochondrial (Plasmodium falciparum (isolate 3D7)), sequence (Q08210 whole entry, looked up): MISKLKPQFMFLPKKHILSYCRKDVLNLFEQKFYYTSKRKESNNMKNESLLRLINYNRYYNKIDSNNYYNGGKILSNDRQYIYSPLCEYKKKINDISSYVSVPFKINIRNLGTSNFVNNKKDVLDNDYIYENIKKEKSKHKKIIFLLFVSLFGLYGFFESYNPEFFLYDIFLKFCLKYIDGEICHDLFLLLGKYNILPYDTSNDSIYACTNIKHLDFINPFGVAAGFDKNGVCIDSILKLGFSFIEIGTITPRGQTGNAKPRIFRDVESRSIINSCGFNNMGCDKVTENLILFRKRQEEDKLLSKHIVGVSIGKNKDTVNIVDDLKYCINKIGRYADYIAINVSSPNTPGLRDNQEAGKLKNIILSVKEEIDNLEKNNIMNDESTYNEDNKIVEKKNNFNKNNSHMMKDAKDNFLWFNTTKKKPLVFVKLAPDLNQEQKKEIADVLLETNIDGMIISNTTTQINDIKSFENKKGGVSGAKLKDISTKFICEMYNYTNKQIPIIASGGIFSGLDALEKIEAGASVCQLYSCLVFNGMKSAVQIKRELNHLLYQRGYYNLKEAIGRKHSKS
E3 ubiquitin-protein ligase XIAP (Homo sapiens), sequence (P98170 whole entry, looked up): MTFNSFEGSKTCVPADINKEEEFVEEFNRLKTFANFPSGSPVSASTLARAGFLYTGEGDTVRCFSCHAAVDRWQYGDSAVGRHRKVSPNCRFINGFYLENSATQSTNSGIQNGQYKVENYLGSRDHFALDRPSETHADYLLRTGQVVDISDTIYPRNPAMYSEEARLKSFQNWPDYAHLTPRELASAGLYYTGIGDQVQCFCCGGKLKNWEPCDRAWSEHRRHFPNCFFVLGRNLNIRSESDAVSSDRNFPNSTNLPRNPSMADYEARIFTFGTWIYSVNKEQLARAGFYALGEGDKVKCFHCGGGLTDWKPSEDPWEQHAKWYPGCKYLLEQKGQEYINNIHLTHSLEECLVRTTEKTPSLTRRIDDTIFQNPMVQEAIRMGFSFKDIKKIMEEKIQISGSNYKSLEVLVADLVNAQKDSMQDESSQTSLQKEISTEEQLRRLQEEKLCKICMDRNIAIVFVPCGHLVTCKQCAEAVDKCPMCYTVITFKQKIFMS

For `COCCOC(=O)N1C(=O)[C@@]2(c3cc(C#Cc4ccc(OC)cc4)ccc31)[C@H](c1ccc(OCCO)cc1)N1[C@H](c3ccccc3)[C@H](c3ccccc3)OC(=O)[C@H]1[C@@H]2C(=O)N1CCN(c2ncccn2)CC1`, the z-score is -0.76 in assay [1]; 0.901 in assay [2]; -0.169 in assay [3]; -0.624 in [4]; -0.412 in [5]; 0.548 in assay [6]. For the same molecule, the z-score in [7] was 2.18 (inactive); in assay [8] it was -0.351; in assay [9], -0.857; in assay [10], -0.0439 (inactive); in [11], -0.107; in [12] it was 3.4 (inactive). The z-score in assay [13] is 0.202 (inactive); in assay [15], 1.9 (inactive); in [16], 3.43 (inactive); in [17], 0.129 (inactive); in assay [18], -0.312 (inactive); in assay [19], 0.55. Further, the composite z-score in assay [14] is -1.76 (inactive); in assay [20], 0.0623.

As for `O=C(NC1CC1)[C@@H]1c2ccccc2C(=O)N(Cc2ccccc2Cl)[C@H]1c1ccc(CO)cc1`, the z-score in assay [1] is 3.23; in assay [2] it was 1.4; in [3], 2.25; in assay [4], -0.867; in assay [5] it was 0.97; in assay [6] it was 2.95. The z-score was 0.623 (inactive) in assay [7]; -0.566 in assay [8]; 1.41 in assay [9]; 1.76 (inactive) in assay [10]; 0.382 in assay [11]; -2.09 (inactive) in assay [12]. Moreover, the z-score is -0.0621 (inactive) in assay [13]; 0.994 (inactive) in [15]; -2.66 (inactive) in assay [16]; 1.28 (inactive) in assay [17]; 1.49 (inactive) in [18]; 0.69 in assay [19]. Also, the composite z-score in assay [14] is -1.36 (inactive); in assay [20], 0.0297.

On to `C=CCOC(=O)[C@H]1[C@@H]2C(=O)O[C@@H](c3ccccc3)[C@@H](c3ccccc3)N2[C@@H](c2ccc(OCCOC(=O)[C@@H]3C[C@@H]4C(=O)N[C@@H](CC(C)C)C(=O)N4[C@@H]3c3ccc(O)cc3)cc2)[C@]12C(=O)Nc1ccccc12`, for which the z-score was -1.02 in assay [1]; 0.385 in [2]; -0.529 in [3]; -0.206 in assay [4]; 0.162 in assay [5]; -1.89 in assay [6]. The z-score in assay [7] was 0.0514 (inactive); in assay [8], -0.89; in assay [9] it was -0.836; in assay [10] it was 0.414 (inactive); in [11] it was 0.256; in [12], 1.23 (inactive). Besides, the z-score was -0.347 (inactive) in [13]; 2.94 (inactive) in [15]; 2.05 (inactive) in assay [16]; -0.149 (inactive) in [17]; -0.72 (inactive) in assay [18]; 0.169 in assay [19]. The composite z-score is -0.295 (inactive) in assay [14] and -0.0559 in assay [20].

As to `CC(C)NC(=O)[C@@]1(C)c2ccccc2C(=O)N(Cc2cc(C(F)(F)F)cc(C(F)(F)F)c2)[C@H]1c1ccc(CO)cc1`, the z-score is 1.25 in assay [1]; -0.562 in assay [2]; 0.481 in [3]; -0.137 in assay [4]; -0.825 in assay [5]; 0.718 in assay [6]. Also, the z-score in assay [7] was 0.468 (inactive); in [8] it was -0.382; in [9], -0.527; in assay [10] it was -0.558 (inactive); in assay [11], 0.121; in [12], 0.0934 (inactive). Also, the z-score in assay [13] was -1.21 (inactive); in [15] it was 0.224 (inactive); in assay [16], 0.784 (inactive); in [17], 0.162 (inactive); in [18] it was 0.23 (inactive); in assay [19] it was -0.148. In addition, the figures for the composite z-score in [14] and in [20] were 0.356 (inactive) and 0.0868, respectively.
